# ± gives the standard deviation.
# Test system: MILI (PIWIL2) piRISC loaded with L1MC piRNA (26 nt)
# Test: pre-steady-state target cleavage rate (min^-1); guide: L1MC piRNA 5'p-UAACUAAAUACUAUGCAAGCUGUAGG; MIWI and MILI are mouse PIWI proteins and EfPiwi is from a freshwater sponge; tags in brackets are library labels; higher = faster piRNA-guided slicing of the target
# Details: auxiliary factor: 500 nM mouse GTSF1
# Protocol: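 Cleave-'n-Seq: a library of target RNAs (target site embedded in constant flanks, ACAGCATTCCGCGTTAGTGATATCCG... 5' flank; DNA-blocked outside the site) at 0.1 nM was incubated with 1 nM active mouse MILI or MIWI piRISC (synthetic 5'-monophosphorylated piRNA guide) with or without 500 nM mouse GTSF1 at 33 °C for 1 min to 16 h. Uncleaved targets were sequenced and normalised to non-target controls, and the pooled three trials were fitted to a burst-and-steady-state model to give the pre-steady-state cleavage rate (min^-1; k3 is constrained to at most 1e-4). Sequence is the target site only; target names encode pairing extent (gX:gY) and contiguous / 1-mismatch / 2-mismatch / bulge geometry. Fits with R² ≤ 0 are excluded.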
row,Sequence,pre-steady-state target cleavage rate
1,UCCUGGAUGAGCUAGGAUAGUAUUUAGUUA,0.131 ± 0.021
2,UCCUGCUACAGCUGCAUAGUAUUUAGUUA,0.271 ± 0.02
3,UCCUCCUACAGCUAUGCAUAGUAUUUAGUUA,0.267 ± 0.02
4,UCCUGGUACAGCUUGCAUGGUAUUUAGUUA,0.298 ± 0.021
5,UCCUGGAUGUGCCUGCAUAGUAUUUAGUUA,0.0999 ± 0.015
6,UCCUGGAUGUCGUUGCAUAGUAUUUAGUUU [g2:g18:cont:t1U],0.128 ± 0.016
7,UCCUGGAUCUGCUUGGAUAGUAUUUAGUUA,0.165 ± 0.019
8,UCCUCCUACAGCUUGCAGAGUAUUUAGUUA,0.218 ± 0.021
9,UCCUCCUACAGCUUGCAUAGUAUAAACAAA,0.165 ± 0.043
10,UCCUGGAUGAGCUUGCAUAGUAAUUAGAAA,0.00737 ± 0.0053
11,UCCUGGAUGUGCUUGCAUAGUAUUAAGAUA,0.00523 ± 0.0046
12,UCCUGGAUGUCGUUGCAUAGUAUUUUCUUA,0.00558 ± 0.0035
13,UCCUGGAACAGGUUGCAUAGUAUUUUCAAA,0.0435 ± 0.012
14,UCCUGGAUGAGCCUUGCAUAGUAUUUAGUUA,0.16 ± 0.02
15,UCCUGGAACACCUUGCAUAGUAUUUAGUAA,0.17 ± 0.022
16,UCCUGGAACAGGUUGCUUAGUAUUUAGUUA,0.253 ± 0.015
17,UCCUGGUACAGCUUGCAUAGUAUUUAGUCUA,0.0602 ± 0.024
18,UCCUGCUACAGCUUGCAUAGUAUUUAGUUUA,0.308 ± 0.018
19,UCCUCCUACAGCUUGCAUUGUAUUUAGUUA,0.222 ± 0.014
20,UCCUGGAACAGCUUGUCAUAGUAUUUAGUUA,0.2 ± 0.014
21,UCCUGCUACAGCAACCAUAGUAUUUAGUAA,0.35 ± 0.063
22,UCCUCCUACAGCAUUGCAUAGUAUUUAGUUA,0.228 ± 0.014
23,UCCUGGAUGUGCUUGCUAGUAUUUAGUUA,0.00654 ± 0.0035

# Same assay, conditions: auxiliary factor: none (no GTSF1)
row,Sequence,pre-steady-state target cleavage rate
1,UCCUGGAUGAGCUAGGAUAGUAUUUAGUUA,0.00494 ± 0.0027
2,UCCUGCUACAGCUGCAUAGUAUUUAGUUA,0.00665 ± 0.0026
3,UCCUCCUACAGCUAUGCAUAGUAUUUAGUUA,0.00637 ± 0.0022
4,UCCUGGUACAGCUUGCAUGGUAUUUAGUUA,0.0136 ± 0.0044
5,UCCUGGAUGUGCCUGCAUAGUAUUUAGUUA,0.00951 ± 0.003
6,UCCUGGAUGUCGUUGCAUAGUAUUUAGUUU [g2:g18:cont:t1U],0.0134 ± 0.0037
7,UCCUGGAUCUGCUUGGAUAGUAUUUAGUUA,0.0102 ± 0.0026
8,UCCUCCUACAGCUUGCAGAGUAUUUAGUUA,0.00823 ± 0.0022
9,UCCUGGAUGAGCCUUGCAUAGUAUUUAGUUA,0.0071 ± 0.0027
10,UCCUGGAACAGGUUGCUUAGUAUUUAGUUA,0.0109 ± 0.0031
11,UCCUGGUACAGCUUGCAUAGUAUUUAGUCUA,0.00783 ± 0.0041
12,UCCUGCUACAGCUUGCAUAGUAUUUAGUUUA,0.0118 ± 0.0032
13,UCCUCCUACAGCUUGCAUUGUAUUUAGUUA,0.00744 ± 0.0019
14,UCCUGGAACAGCUUGUCAUAGUAUUUAGUUA,0.00365 ± 0.0033
15,UCCUCCUACAGCAUUGCAUAGUAUUUAGUUA,0.00746 ± 0.0025
16,UCCUGGAUGUGCUUGCUAGUAUUUAGUUA,0.00432 ± 0.0028

# Reference: the supplement of paper PMC10338343
